Test results published in paper PMC4336329 (PLoS ONE, 2015).
The campaign covered roughly 310,000 compounds. About 14,000 (4.5%) showed an effect of 50% or more. Effects have a minus sign here. What follows is part of a selection rich in strong results, with near analogues and random picks from the rest.

biological target: human ether-à-go-go-related gene (hERG) potassium channel (human, UniProt Q12809); assay: primary screen, population patch clamp on CHO cells stably expressing hERG; higher = less effect of the substance
Sequence (Q12809 whole entry, looked up): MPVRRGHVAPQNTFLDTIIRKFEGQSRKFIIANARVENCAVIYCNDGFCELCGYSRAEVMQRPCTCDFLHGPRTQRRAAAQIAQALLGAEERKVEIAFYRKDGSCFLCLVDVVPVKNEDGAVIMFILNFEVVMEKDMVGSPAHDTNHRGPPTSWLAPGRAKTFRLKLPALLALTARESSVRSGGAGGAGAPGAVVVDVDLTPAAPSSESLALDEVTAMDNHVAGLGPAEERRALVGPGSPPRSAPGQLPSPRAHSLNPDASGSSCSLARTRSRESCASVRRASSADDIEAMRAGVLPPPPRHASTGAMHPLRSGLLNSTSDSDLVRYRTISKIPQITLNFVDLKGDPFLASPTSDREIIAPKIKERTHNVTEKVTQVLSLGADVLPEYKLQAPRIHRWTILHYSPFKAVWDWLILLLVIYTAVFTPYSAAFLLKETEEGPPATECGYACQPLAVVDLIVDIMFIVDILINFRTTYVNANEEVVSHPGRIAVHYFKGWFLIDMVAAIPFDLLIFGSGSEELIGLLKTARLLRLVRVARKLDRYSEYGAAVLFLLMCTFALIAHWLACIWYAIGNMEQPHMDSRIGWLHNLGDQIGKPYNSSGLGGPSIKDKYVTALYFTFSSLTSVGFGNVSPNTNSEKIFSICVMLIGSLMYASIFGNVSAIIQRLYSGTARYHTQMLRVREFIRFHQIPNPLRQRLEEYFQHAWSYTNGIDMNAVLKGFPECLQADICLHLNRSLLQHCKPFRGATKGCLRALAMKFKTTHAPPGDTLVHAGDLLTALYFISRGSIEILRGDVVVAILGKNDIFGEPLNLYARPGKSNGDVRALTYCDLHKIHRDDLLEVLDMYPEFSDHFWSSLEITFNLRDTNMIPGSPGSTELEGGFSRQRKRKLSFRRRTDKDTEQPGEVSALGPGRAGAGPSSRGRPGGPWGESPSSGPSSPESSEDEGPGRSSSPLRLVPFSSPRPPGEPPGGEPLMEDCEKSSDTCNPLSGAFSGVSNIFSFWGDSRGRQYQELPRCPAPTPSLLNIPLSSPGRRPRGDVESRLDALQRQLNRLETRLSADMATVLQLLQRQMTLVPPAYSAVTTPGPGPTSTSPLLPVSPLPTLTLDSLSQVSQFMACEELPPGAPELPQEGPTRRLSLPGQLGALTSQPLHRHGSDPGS
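Note: peak tail current of the secondary pulse compared with the same well before compound.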

SMILES	hERG current change (%, negative = inhibition) at 10uM [%]
O=C(N/N=C/c1cccnc1)c1cccc(Br)c1	10.4
O=C1c2ccccc2C(=O)N1CCCCSc1nnc2ccccn12	-22.7
O=C(Nc1ccnn1C1CCN(C/C=C/c2ccccc2)CC1)C1CCCC1	-73
CCOC(=O)c1c(S(=O)(=O)NCC(C)c2ccccc2)c(C)n(C)c1C (centres unmarked)	-17.8
CCn1cc(C(=O)NCc2cccnc2)c(=O)c2cc(F)c(N3CCN(C(=O)c4ccco4)CC3)cc21	-37.6
CCCN1C(=O)c2cc(C(=O)NC3CCCC3)ccc2C1O (centres unmarked)	-2.01
CC(C)=CCN1CCN(Cc2cccc3nccnc23)CC1CCO (centres unmarked)	-8.42
O=C(Nc1nnc(C2=COCCO2)o1)c1ccc(Br)cc1	-0.63
CCCC[C@@H]1C[C@H]1[C@@H](NC(=O)c1ccco1)c1ccc(C(=O)OC)cc1	-34
Cc1ccc(S(=O)(=O)/C(C#N)=C/c2c(N3CCCCC3)nc3ccccn3c2=O)cc1	-29.9
CC(/C=N/NC(=O)c1c(Br)cnn1C)=C\c1ccccc1	-13
COc1ccc(C(c2nnnn2CCc2ccccc2)N2CCN(C3CCCC3)CC2)cc1.Cl (centres unmarked)	-68
Cc1cccc(NS(=O)(=O)c2ccc(C(=O)NCC(c3ccco3)N3CCCCC3)cc2)c1C (centres unmarked)	-55.6
COc1ccccc1/C=C/CN1CCCC(CO)(CCc2ccccc2)C1 (centres unmarked)	-74.7
O=C(NCCCn1ncc2ccccc21)c1cc(COc2c(F)cccc2F)on1	6.73
COc1ccc(OCC(O)Cn2c(=N)n(CCN3CCCCC3)c3ccccc32)cc1.Cl (centres unmarked)	-68.1
CCOC(=O)c1oc2ccccc2c1NC(=O)COC	-12.2
Cc1ccc(NCc2nnc(SCC(=O)Nc3ncc(C)s3)n2CC2CCCO2)c(C)c1 (centres unmarked)	-12.4
O=c1c2cc(NC(=S)NCc3ccccn3)ccc2nc2n1CCCCC2	-6.42

SMILES	hERG current change (%, negative = inhibition) at 10uM [%]
Br.CCCN1CCc2cc(O)cc3c2[C@H]1Cc1ccc(O)c(O)c1-3.O	-57.8
O=C1CC(=O)N(CCc2ccccc2)C(=O)N1CCc1ccccc1	6.19
COc1cc(NC(=O)CC(C)n2ccnc2)cc(OC)c1 (centres unmarked)	10.7
CC(C)(C)NC(=O)C(c1ccc(F)cc1)N(Cc1ccccc1Cl)C(=O)c1ccn[nH]1 (centres unmarked)	25.6
Cc1ccc(-c2nc(CS(=O)CC(=O)N3CCN(c4ccc(F)cc4)CC3)c(C)o2)cc1 (centres unmarked)	-42
CN(C)/C=C/C(=O)c1cnc2sccn2c1=O	5.24
COc1ccc(CCN=C(N)C(C)c2ccccc2)cc1OC.Cl (centres unmarked)	11.4
CCOC(=O)N1CCC(N(CCN(C)C)C(=S)Nc2ccccc2C)CC1	3.33
COc1ccc(N2CCN(C(=O)c3oc4ccccc4c3NC(=O)Cc3cccc(OC)c3)CC2)cc1	-30.2
CCOc1ccc(-n2c(SCC(N)=O)nnc2-c2cccnc2)cc1	-5.57
COc1cc(OC)c(C(=O)Nc2cc(Cl)ccc2-n2cncn2)cc1OC	-55
O=C(/C=C/c1ccco1)Nc1ccc(Oc2ccc(Cl)cc2)cc1	16.1
Nc1ccccc1C#Cc1ccc([N+](=O)[O-])cc1	1.66
COc1ccc(NC(=O)CC2C(=O)N(c3ccc(OC)cc3)C(=O)N2C(C)C)cc1 (centres unmarked)	-5.34
CC(=O)c1sc(NC(=O)C(C)C)nc1C	-0.878
COc1ccc(OCC(=O)N/N=C2\CCCCc3ccccc32)cc1	-12.3
COc1ccc(OC)c(-c2nc(CN3CCN(C(=O)c4ccco4)CC3)c(C)o2)c1	-21.9
Cl.NC1=NC(c2cccc(Cl)c2)N(CCc2ccc(F)cc2)C(N)=N1 (centres unmarked)	15.6
COc1ccc(C(=O)C2CCCN(Cc3cc(C)c(O)c(C)c3)C2)c(OC)c1 (centres unmarked)	-61

SMILES	hERG current change (%, negative = inhibition) at 10uM [%]
O=C(O)c1cccnc1SCC(=O)N1CCCc2ccccc21	14.6
COc1ccc2c(c1)C(=O)N(Cc1ccccc1)C(=O)C2(C)C	6.19
CCOc1ccc(NC(=S)N2CCN(S(=O)(=O)c3ccccc3)CC2)cc1	-31.6
Cc1ccccc1-c1nc(CN2CCCC(C(=O)NCc3cccnc3)C2)c(C)o1 (centres unmarked)	-64
NC(=O)CSc1nc2ccccc2c(=O)n1Cc1ccco1	-36
CN(C)S(=O)(=O)c1ccc(C(=O)Nc2nnc(-c3ccco3)o2)cc1	12.4
O=C(CN(Cc1ccc(F)cc1)C(=O)CCC(=O)Nc1nccs1)NCc1ccc(F)cc1	-50.5
O=C(NCCc1ccccc1)c1ccc(S(=O)(=O)N2CCCC2)cc1	-5.37
C=CCn1c(SCC(=O)N2CCN(CCO)CC2)nc2sc3c(c2c1=O)CCC3	-20.9
COc1ccccc1CCNC(=O)C(=O)NCCC1CCCCN1S(=O)(=O)c1cccs1 (centres unmarked)	-6.92
O.O=C1NC2(O)C(=O)c3ccccc3C2(O)N1 (centres unmarked)	11
Cc1cc(C(C)(C)CC(C)(C)C)ccc1OCCOCC[N+](C)(C)Cc1ccccc1.[Cl-]	-80.9
CN1CCN(NC(=O)c2ccc(S(=O)(=O)N3CC4(C)CC3CC(C)(C)C4)cc2)CC1.Cl (centres unmarked)	-2.07
CCOC(=O)C(O)(c1ccc(NC(=O)c2ccc(Cl)c(Cl)c2)cc1)C(F)(F)F (centres unmarked)	-4.61
O=C(Nc1ccc(Cl)cc1)N1CC2CC(C1)c1cccc(=O)n1C2 (centres unmarked)	4.31
COc1ccc(S(=O)(=O)Cc2ccc(C(=O)O)o2)cc1	21.8
CNC(=O)CCn1nc(-c2ccc(C)cc2)c2ccccc2c1=O	-8.28
COc1cccc(CNC(=O)CCC2CCCN(Cc3cc(Cl)ccc3O)C2)c1 (centres unmarked)	-60.6
